Data: the GenesisPotency data set
Screen size: about 290,000 compounds; about 3,000 (1%) were called active. Rule as the data show it: active = inhibition mostly above about 36% (no sharp cut-off); inactive = mostly below about 34%. The sample as a whole holds a higher share of actives than the screen did.

Biological target: T1, Nucleotide-binding oligomerization domain-containing protein 1, Homo sapiens (UniProt Q9Y239)
T1 sequence (whole entry): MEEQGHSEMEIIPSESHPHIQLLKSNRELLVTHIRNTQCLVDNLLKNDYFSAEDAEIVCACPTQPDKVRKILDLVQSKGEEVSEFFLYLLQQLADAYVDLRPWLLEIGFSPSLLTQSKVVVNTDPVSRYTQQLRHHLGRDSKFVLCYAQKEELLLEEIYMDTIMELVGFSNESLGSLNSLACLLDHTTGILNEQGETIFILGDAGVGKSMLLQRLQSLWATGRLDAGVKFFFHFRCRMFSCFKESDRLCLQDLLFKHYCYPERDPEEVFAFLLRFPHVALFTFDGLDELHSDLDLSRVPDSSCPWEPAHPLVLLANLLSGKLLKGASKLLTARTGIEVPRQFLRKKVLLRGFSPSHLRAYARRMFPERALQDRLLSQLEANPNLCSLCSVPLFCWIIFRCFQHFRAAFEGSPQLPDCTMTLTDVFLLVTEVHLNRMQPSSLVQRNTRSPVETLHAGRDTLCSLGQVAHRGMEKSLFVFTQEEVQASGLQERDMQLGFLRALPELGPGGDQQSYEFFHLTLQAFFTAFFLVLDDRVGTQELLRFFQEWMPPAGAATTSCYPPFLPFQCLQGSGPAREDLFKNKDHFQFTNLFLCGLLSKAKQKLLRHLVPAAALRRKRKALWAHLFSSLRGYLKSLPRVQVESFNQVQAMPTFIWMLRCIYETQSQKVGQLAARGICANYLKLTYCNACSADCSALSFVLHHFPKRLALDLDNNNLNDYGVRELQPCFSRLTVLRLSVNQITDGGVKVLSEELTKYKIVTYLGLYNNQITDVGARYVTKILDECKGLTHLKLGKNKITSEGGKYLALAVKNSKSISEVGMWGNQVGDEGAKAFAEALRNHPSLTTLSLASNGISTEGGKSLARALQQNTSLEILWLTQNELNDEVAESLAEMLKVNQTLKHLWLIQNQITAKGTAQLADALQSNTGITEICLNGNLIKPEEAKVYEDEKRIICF
Experiment: inhibition of NOD1-driven NF-kB reporter – cell-based, luminescence, uHTS, primary screen (AID 1578)

outcome, active:
C=C(C)C(=O)O[C@H]1C/C(C)=C\C(=O)/C=C(\C)[C@H](O)[C@@H]2OC(=O)C(=C)[C@@H]21, Cl.c1ccc(CNc2ncnc3ccccc23)cc1, N#CC(C#N)=C(Nc1ccc(F)cc1)SCc1cccc(F)c1, CCc1ccc(N(CC)c2ncnc3nc[nH]c23)cc1, O=C(Nc1nnc(-c2ccc3c(c2)CCCC3)o1)c1ccccc1, COc1ccc2cc3c(N)nn(C(=O)c4ccccc4[N+](=O)[O-])c3nc2c1, CCCC1/C(=N/O)CC(c2ccccc2)NC1c1ccccc1 (stereo not given), O=c1cc(CSc2nnc(-c3cccs3)n2Cc2ccccc2)nc2sc3ccccc3n12, O=c1c2cc(Cl)ccc2nc(-c2ccc(Cl)c(Cl)c2)n1O, Cl.O=[N+]([O-])c1ccc2ncnc(N3CCN(Cc4ccc5c(c4)OCO5)CC3)c2c1, O=C(Nc1ccc(Cl)c(Cl)c1)Nc1ccc(Br)cc1F, COc1ccc(Nc2cc(Nc3cc(OC)c(OC)c(OC)c3)ncn2)cc1, Cc1ccc(CSC(Nc2ccc(F)cc2)=C(C#N)C#N)cc1, Cc1[nH]n(-c2ccccc2)c(=O)c1/C=N/NC(=O)c1cccc([N+](=O)[O-])c1, O=[N+]([O-])c1cccc(S(=O)(=O)Nc2nc3ccccc3nc2Nc2cccc(S(=O)(=O)N3CCCCC3)c2)c1, O=C(NC1CCCC1)c1sc(=S)n2c1[nH]c(=O)c1ccccc12, COc1ccc(C)cc1NC(=O)c1ccccc1NS(=O)(=O)c1ccc(Cl)s1, O=C1N/C(=N\N=C\c2ccccn2)SC1Cc1cccc(SC(F)F)c1 (stereo not given), O=C(Oc1c(Cl)cc(Cl)c2cccnc12)c1ccco1, COc1ccccc1NC(=O)c1cc2cc(Br)ccc2cc1O, CCN(c1ccccc1)S(=O)(=O)c1ccc(NC(=S)NC(=O)c2cccs2)cc1, OCCCNc1cc(-c2ccnc(Nc3cccc(Cl)c3)n2)ccn1, Cc1ccc(C(=O)NC(C#N)=C(Cl)Cl)cc1, Cc1ccccc1N(Cc1cc(=O)[nH]c2ccccc12)C(=O)CCl, CC(=O)c1cccc(Nc2ncnc3ccc(Br)cc23)c1, Cc1sc2nc(CSc3ccccc3)nc(N3CCC(C(N)=O)CC3)c2c1C, COC(=O)CCn1nnc(-c2ccc(C(C)C)cc2)n1, CCc1cc(C(=O)NC2CCCc3c2cnn3-c2cccc(C)c2C)n(C)n1 (stereo not given), O=C(COc1ccc(Br)cc1)Nc1ccc(Cc2ccncc2)cc1, Cc1ccc(S(=O)(=O)c2cc3cc(Br)ccc3oc2=O)cc1, Cc1nn(-c2ccccc2)c(Cl)c1CN(C(=O)CCl)c1ccc(Cl)cc1, CN(C)S(=O)(=O)N1CCC(Oc2cccc(C(=O)NC3CCCCCC3)c2)CC1, COc1ccc(-c2c[n+]3c(n2-c2ccc(C)cc2)CCCCC3)cc1.[Br-], O=C(CCl)N1c2ccccc2OCC1c1ccccc1 (stereo not given), Nc1nccc(-c2ccc(-n3cnc4ccccc43)cc2)n1, Cc1cnc(NC(=O)C2CC(=O)N(c3cccc(Cl)c3)C2)s1 (stereo not given), Cc1ccc(C(C)C)c(OCc2ccc(C(=O)N/N=C/c3ccc(C(=O)O)cc3)cc2)c1, CN(Cc1nccs1)C(=O)c1cc(COc2cccc3cnccc23)on1, COc1ccc(CNC(=O)c2cc3c(C)nc4ccccc4c3o2)c(OC)c1, CCOC(=O)C1=C(C)N=c2s/c(=C/c3cccc([N+](=O)[O-])c3O)c(=O)n2C1c1ccccc1 (stereo not given), S=C(NNc1ccnc2cc(Cl)ccc12)Nc1ccccc1Cl, O=C(NCc1ccccc1)c1sc(=S)n2c1[nH]c(=O)c1ccccc12, Cc1ccc(C)c(N2CCN(C(=O)CCS(=O)(=O)c3ccc4c(c3)NC(=O)C(C)S4)CC2)c1 (stereo not given), COc1ccc(CCNC(=S)N2CCC(Cc3ccccc3)CC2)cc1OC, Cc1ccc(-c2nn(CCC(=O)O)cc2/C=C\C(=O)c2ccc(Br)cc2)cc1, Cc1ccc(NC(=O)CSc2ncnc3ccccc23)cc1S(=O)(=O)N1CCOCC1, Cc1csc2ncnc(N3CCN(C(=O)Nc4ccc(OC(F)(F)F)cc4)CC3)c12, O=C(c1cc(COc2cccc3cnccc23)on1)N1CCC(c2ccccc2Cl)C1 (stereo not given), Cc1cc(C(=O)CN2C(=O)c3ccccc3S2(=O)=O)c(C)n1CC1CCCO1 (stereo not given), CC(=O)N1CC(C)Sc2ccc(S(=O)(=O)NCCc3ccc(C)cc3)cc21 (stereo not given), CCn1c(=O)c2c(cnn2C)c2ccccc21, O=C(Sc1cccc2cccnc12)c1ccccc1Br, COc1ccc(C(C(=O)NC2CCCCC2)N(C(=O)CCl)c2cccc(Cl)c2)cc1 (stereo not given), CN(CC1CCCO1)S(=O)(=O)c1ccc(C(=O)Nc2nc3cc4c(cc3s2)OCO4)cc1 (stereo not given), O=C(Nc1nnc(-c2ccc3c(c2)CCCC3)o1)c1ccc(Cl)cc1Cl, c1ccc2c(c1)ncn2-c1ccc(-c2ccnc(-c3ccncc3)n2)cc1, Cc1cc(NC(=O)c2cccs2)n(-c2nc3ccccc3[nH]2)n1, CCOC(=O)COc1ccc2ccccc2c1/C=C/[N+](=O)[O-], CC(=O)n1c(Cl)c(NC(=O)CCl)c2ccccc21, O=C(NCC1CCN(Cc2ccc(Cl)cc2)CC1)C1CCCN(c2ncnc3c2nc2n3CCCCC2)C1 (stereo not given), Cc1ccc(NC(=S)N/N=C/c2ccc([N+](=O)[O-])s2)cc1, CNC(=O)COC(=O)c1ccccc1C(=O)c1ccc(Cl)c([N+](=O)[O-])c1, CCCC(Oc1ccc(Br)cc1)c1nc2c3cc(OC)c(OC)cc3nc(=S)n2[nH]1 (stereo not given), O=C(N/N=C/c1ccccn1)c1cc(-c2ccc(Br)cc2)nc2ccccc12, CN(c1ccccc1)S(=O)(=O)c1ccc(NC(=O)c2nc(S(C)(=O)=O)ncc2Cl)cc1, Cc1ccc(-n2c(-c3ccc(Br)cc3)c[n+]3c2CCc2ccc4cccnc4c2-3)cc1.[Br-], O=C(Nc1nnc(-c2ccc3c(c2)OCCO3)o1)c1ccc(Cc2ccccc2)cc1, Cc1c(C(=O)Nc2nonc2-c2ccc(F)cc2)oc2ccc(F)cc12, COc1ccc(-c2cncnc2-c2ccc(OC)cc2O)cc1, O=[N+]([O-])c1ccc(N/N=C/c2sc(N3CCOCC3)nc2-c2ccccc2)c(S(=O)(=O)Nc2ccccc2Cl)c1
